Laboratory results taken from PubChem BioAssay AID1159580 (chemical genetic matrix, 2015).
About 2,000 (36%) of roughly 5,500 compounds were called active. Not shown: some 18% with an inconclusive outcome. Cut-off read from the data, not from the text of the source: active = normalized growth mostly below about 0.91 (no sharp cut-off); inconclusive = no clear call, values can overlap the other calls; inactive = mostly above about 0.92. The list shows a part of the results.

Test: chemical genetic growth profiling, strain panel (AID 1159580);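 note: tested at 20 µM; growth read once vehicle control cultures reached saturation at 30 °C; 1 = growth at the plate median or of vehicle wells; lower values mean less growth of the strain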
Conditions: growth OD

Measured: normalized growth

CC(=O)Oc1cc(-c2coc3cc(OC(C)=O)c(OC(C)=O)c(OC(C)=O)c3c2=O)cc(OC(C)=O)c1OC(C)=O
active: S. cerevisiae deletion strains, locus YKL190W, strain CNB1, active compounds read low 0.888 | S. cerevisiae deletion strains, locus YLR039C, strain RIC1, active compounds read low 0.635 | S. cerevisiae deletion strains, locus YLR058C, strain SHM2, active compounds read low 0.272 | S. cerevisiae deletion strains, locus YLR342W, strain FKS1 (second series), active compounds read low 0.659 | S. cerevisiae deletion strains, locus YLR342W, strain FKS1, active compounds read low 0.904 | S. cerevisiae deletion strains, locus YLR357W, strain rsc2, active compounds read low 0.77 | S. cerevisiae deletion strains, locus YLR370C, strain arc18, active compounds read low 0.909 | S. cerevisiae deletion strains, locus YLR371W, strain rom2, active compounds read low 0.801 | S. cerevisiae deletion strains, locus YLR418C, strain cdc73, active compounds read low 0.782 | S. cerevisiae deletion strains, locus YML016C, strain PPZ1, active compounds read low 0.71 | S. cerevisiae deletion strains, locus YML032C, strain rad52, active compounds read low 0.83 | S. cerevisiae deletion strains, locus YML120C, strain ndi1, active compounds read low 0.898 | S. cerevisiae deletion strains, locus YMR058W, strain fet3, active compounds read low 0.698 | S. cerevisiae deletion strains, locus YMR231W, strain pep5, active compounds read low 0.924 | S. cerevisiae deletion strains, locus YMR263W, strain SAP30, active compounds read low 0.734 | S. cerevisiae deletion strains, locus YNL067W, strain RPL9B, active compounds read low 0.848 | S. cerevisiae deletion strains, locus YNL209W, strain ssb2, active compounds read low 0.785 | S. cerevisiae deletion strains, locus YNL233W, strain BNI4, active compounds read low 0.824 | S. cerevisiae deletion strains, locus YNL322C, strain KRE1, active compounds read low 0.767 | S. cerevisiae deletion strains, locus YNR052C, strain pop2, active compounds read low 0.658 | S. cerevisiae deletion strains, locus YOL147C, strain pex11, active compounds read low 0.694 | S. cerevisiae deletion strains, locus YOR001W, strain rrp6, active compounds read low 0.859 | S. cerevisiae deletion strains, locus YOR061W, strain CKA2, active compounds read low 0.887 | S. cerevisiae deletion strains, locus YOR069W, strain VPS5, active compounds read low 0.904 | S. cerevisiae deletion strains, locus YOR080W, strain dia2, active compounds read low 0.899 | S. cerevisiae deletion strains, locus YOR106W, strain vam3, active compounds read low 0.778 | S. cerevisiae deletion strains, locus YOR144C, strain elg1, active compounds read low 0.797 | S. cerevisiae deletion strains, locus YOR270C, strain vph1, active compounds read low 0.564 | S. cerevisiae deletion strains, locus YOR290C, strain snf2, active compounds read low 0.322 | S. cerevisiae deletion strains, locus YPL051W, strain arl3, active compounds read low 0.847 | S. cerevisiae deletion strains, locus YPL055C, strain LGE1, active compounds read low 0.751 | S. cerevisiae deletion strains, locus YPL078C, strain atp4, active compounds read low 0.772 | S. cerevisiae deletion strains, strain wtn01, active compounds read low 0.882 | S. cerevisiae strains, strain wild type, active compounds read low 0.75
inactive: S. cerevisiae deletion strains, locus YKL009W, strain mrt4, active compounds read low 1.05 | S. cerevisiae deletion strains, locus YKL068W, active compounds read low 1.01 | S. cerevisiae deletion strains, locus YKL085W, strain MDH1 (second series), active compounds read low 1.01 | S. cerevisiae deletion strains, locus YKL085W, strain MDH1, active compounds read low 1.01 | S. cerevisiae deletion strains, locus YKL160W, strain elf1, active compounds read low 0.926 | S. cerevisiae deletion strains, locus YKR001C, strain vps1, active compounds read low 0.962 | S. cerevisiae deletion strains, locus YKR026C, strain gcn3, active compounds read low 0.979 | S. cerevisiae deletion strains, locus YKR091W, strain srl3, active compounds read low 0.985 | S. cerevisiae deletion strains, locus YLL001W, strain dnm1, active compounds read low 0.918 | S. cerevisiae deletion strains, locus YLL026W, active compounds read low 0.966 | S. cerevisiae deletion strains, locus YLL041C, strain sdh2, active compounds read low 0.967 | S. cerevisiae deletion strains, locus YLR027C, strain aat2, active compounds read low 0.964 | S. cerevisiae deletion strains, locus YLR102C, strain apc9, active compounds read low 1.03 | S. cerevisiae deletion strains, locus YLR113W, strain HOG1, active compounds read low 1.11 | S. cerevisiae deletion strains, locus YLR221C, strain rsa3, active compounds read low 0.911 | S. cerevisiae deletion strains, locus YLR258W, strain gsy2, active compounds read low 0.963 | S. cerevisiae deletion strains, locus YLR262C, strain YPT6 (second series), active compounds read low 0.887 | S. cerevisiae deletion strains, locus YLR262C, strain YPT6, active compounds read low 0.89 | S. cerevisiae deletion strains, locus YLR268W, strain sec22, active compounds read low 0.889 | S. cerevisiae deletion strains, locus YLR320W, strain mms22, active compounds read low 0.9 | S. cerevisiae deletion strains, locus YLR384C, strain iki3, active compounds read low 0.965 | S. cerevisiae deletion strains, locus YML124C, strain tub3, active compounds read low 1 | S. cerevisiae deletion strains, locus YMR078C, strain ctf18, active compounds read low 1.01 | S. cerevisiae deletion strains, locus YMR125W, strain sto1, active compounds read low 1.03 | S. cerevisiae deletion strains, locus YMR129W, active compounds read low 0.98 | S. cerevisiae deletion strains, locus YMR205C, strain PFK2, active compounds read low 0.896 | S. cerevisiae deletion strains, locus YMR223W, strain ubp8, active compounds read low 0.938 | S. cerevisiae deletion strains, locus YMR307W, strain GAS1, active compounds read low 0.67 | S. cerevisiae deletion strains, locus YNL071W, strain lat1, active compounds read low 0.979 | S. cerevisiae deletion strains, locus YNL183C, strain NPR1, active compounds read low 0.988 | S. cerevisiae deletion strains, locus YNL248C, strain rpa49, active compounds read low 0.945 | S. cerevisiae deletion strains, locus YNL250W, strain rad50, active compounds read low 1.06 | S. cerevisiae deletion strains, locus YNL271C, strain bni1, active compounds read low 1.01 | S. cerevisiae deletion strains, locus YNL298W, strain CLA4, active compounds read low 0.998 | S. cerevisiae deletion strains, locus YNL307C, strain MCK1, active compounds read low 1.02 | S. cerevisiae deletion strains, locus YNL322C, strain KRE1 (second series), active compounds read low 0.972 | S. cerevisiae deletion strains, locus YNR049C, strain mso1, active compounds read low 0.979 | S. cerevisiae deletion strains, locus YOL012C, strain htz1 0.316 | S. cerevisiae deletion strains, locus YOR070C, strain gyp1, active compounds read low 0.937 | S. cerevisiae deletion strains, locus YOR083W, strain WHI5, active compounds read low 0.908 | S. cerevisiae deletion strains, locus YOR136W, strain idh2, active compounds read low 1 | S. cerevisiae deletion strains, locus YOR184W, strain ser1, active compounds read low 0.905 | S. cerevisiae deletion strains, locus YOR231W, strain MKK1, active compounds read low 1.05 | S. cerevisiae deletion strains, locus YOR265W, strain rbl2, active compounds read low 0.946 | S. cerevisiae deletion strains, locus YOR316C, strain cot1, active compounds read low 1.02 | S. cerevisiae deletion strains, locus YPL106C, strain sse1, active compounds read low 0.869 | S. cerevisiae deletion strains, locus YPL240C, strain hsp82, active compounds read low 0.961 | S. cerevisiae deletion strains, locus YPL256C, strain CLN2, active compounds read low 1.12 | S. cerevisiae deletion strains, locus YPR119W, strain clb2, active compounds read low 1.03 | S. cerevisiae deletion strains, locus YPR141C, strain kar3, active compounds read low 1.03 | S. cerevisiae deletion strains, locus YPR163C, strain tif3, active compounds read low 0.989 | S. cerevisiae deletion strains, locus YPR167C, strain met16, active compounds read low 0.953
